# Compound activity (PubChem BioAssay)
# Compounds with a hit are over-represented: about 11% of the library has one in this group of screens.
# PNC assembly inh – blocks assembly of the perinucleolar compartment | PC3M PTB-GFP, PNC prevalence imaging, 16 h; hits give low values | activity change (PNC), negative = inhibition, % at 10 µM | 140,000 tested, 3.1% active | AID 2417;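 active means readout at or below -70, meaning at least 70% loss of cells showing the perinucleolar compartment, a nuclear body marking cancer cells; inconclusive means readout between -30 and a set limit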
#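 Compounds are pinned in duplicate onto adhered PC3M cells stably expressing GFP-tagged PTB and incubated 16 h at 37 C. Cells are then fixed, nuclei stained with Hoechst, and PNC-positive cells counted.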
# HPGD block – HPGD (human) dehydrogenase inhibition | P15428 | 150,000 tested, 4.3% active | purified HPGD, NADH fluorescence kinetic, PGE2 substrate | AID 894 | Potency, µM, usual class: inhibitors
#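 20 nM HPGD preincubated 15 min at room temperature with compound in 50 mM Tris-HCl pH 8, 0.01% Tween 20. Started with 1 mM NAD+ and 30 uM prostaglandin E2; NADH fluorescence (360/450 nm) read 5 times over 30-s intervals, last minus first.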
# IMPase Li inh – cell-permeable IMPase inhibitors with lithium potentiation; AID 1457; 210,000 tested, 0.35% active; CHO-M1 cells, IP1 TR-FRET (IP-One), carbachol + lithium; Potency, µM (doses to about 59.4 µM), most hits filed as inhibitors; active means well fitted curve in the direction sought with a large enough effect; inconclusive means small, poorly fitted or top-dose-only effect, or another doubt; inactive means no such curve, though single readings can be large; an effect the other way counts as inactive or inconclusive;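 further: IP1 builds up when IMPase is blocked and the TR-FRET signal falls; nearly all actives have a fitted effect of over 50% in size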
#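 Concentration–response in CHO-M1 cells, lithium-potentiated; 30 min at 37C. IP1 detected by competitive TR-FRET after 10 min lysis at RT. Hill-fitted AC50.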
# 12-hLO inh – 12-hLO (ALOX12) enzyme inhibition | P18054 | purified 12-hLO, xylenol orange hydroperoxide absorbance | Potency, µM (doses to about 57.1 µM), actives largely listed as inhibitors | 150,000 tested, 0.12% active | AID 1452; active means well fitted curve in the direction sought with a large enough effect; inconclusive means small, poorly fitted or top-dose-only effect, or another doubt; inactive means no such curve, though single readings can be large; an effect the other way counts as inactive or inconclusive; further: nearly all actives have a fitted effect of over 55% in size
# Target sequence (P18054 whole entry, looked up): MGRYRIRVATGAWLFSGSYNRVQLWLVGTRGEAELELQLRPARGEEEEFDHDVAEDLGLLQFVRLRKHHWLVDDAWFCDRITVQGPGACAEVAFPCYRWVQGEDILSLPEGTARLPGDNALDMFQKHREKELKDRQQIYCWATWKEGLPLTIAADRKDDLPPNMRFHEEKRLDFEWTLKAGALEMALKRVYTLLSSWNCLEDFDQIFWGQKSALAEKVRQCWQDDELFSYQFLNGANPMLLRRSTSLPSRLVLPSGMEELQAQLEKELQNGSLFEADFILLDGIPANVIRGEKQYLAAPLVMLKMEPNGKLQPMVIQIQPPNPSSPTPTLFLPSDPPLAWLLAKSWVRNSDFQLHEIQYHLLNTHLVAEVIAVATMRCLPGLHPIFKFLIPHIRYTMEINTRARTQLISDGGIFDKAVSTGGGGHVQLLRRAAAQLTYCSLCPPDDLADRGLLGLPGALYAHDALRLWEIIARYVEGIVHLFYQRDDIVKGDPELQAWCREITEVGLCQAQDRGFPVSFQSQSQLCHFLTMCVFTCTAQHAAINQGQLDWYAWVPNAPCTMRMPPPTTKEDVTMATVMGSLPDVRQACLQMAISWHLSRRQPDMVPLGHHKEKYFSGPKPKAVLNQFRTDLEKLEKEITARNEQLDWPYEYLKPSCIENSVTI
#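 Hydroperoxide formation by human 12-lipoxygenase from 40 uM arachidonic acid was followed colorimetrically via ferric-xylenol orange complex, using the 573/405 nm absorbance ratio. Enzyme concentration was 150 nM, with 30 min reaction at room temperature.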
# ALDH1A1 block – ALDH1A1 (human) enzyme inhibition; Purified ALDH1A1, NADH fluorescence, propionaldehyde substrate; Potency, µM (highest dose often 75.3 µM), usual class: inhibitors; 220,000 tested, 7.3% active; AID 1030
# IMPase cell inh – cell-permeable inhibitors of inositol monophosphatase (IMPase); P97697; CHO-M1 cells, IP1 accumulation, HTRF TR-FRET ratio; inhibition (IP1 accumulation), % at 46.1 µM; 120,000 tested, under 10 active; active means well fitted curve in the direction sought with a large enough effect in the signal ratio, not every such curve was filed as active; inconclusive means small, poorly fitted or top-dose-only effect, or a change in a side signal; inactive means no such curve, though single readings can be large or run the other way; the % refers to the signal ratio;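 further: cells stimulated with carbachol in lithium chloride buffer; higher means more IMPase inhibition seen as more IP1 and lower FRET ratio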
#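 Elevated IP1 in lysates lowers TR-FRET signal (665/620 ratio and 620 channel reported). Cells were CHO-M1, given carbachol (50 uM as added) plus 50mM LiCl, pH 7.4, 30 min, 37C; compounds titrated up to 46 uM; AC50 by Hill equation.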
# A number is an active result; . = inactive; ? = inconclusive; / = no result given; ! = not active in a repeat; [ ] = remark or other dose. Unless noted, the call rests on the fitted dose curve; in most records, active means well fitted inhibition curve with a large enough effect (not every such curve was filed as active); inconclusive means small, poorly fitted or top-dose-only effect, or another doubt; inactive means no such curve, though single readings can be large or run the other way.
SMILES,PNC assembly inh,HPGD block,IMPase Li inh,12-hLO inh,ALDH1A1 block,IMPase cell inh
Cn1cccc1CC(=O)NNC(=S)Nc1ccc(Cl)cc1,.,.,.,.,?,/
CCC(=O)OCCNc1cc(Sc2nc3ccccc3s2)c2nonc2c1[N+](=O)[O-],.,3.2µM,.,.,8.9µM,.
Cc1nnc(N2C(=O)c3oc4ccccc4c(=O)c3C2c2ccc(F)cc2)s1 (stereo not given),/,/,/,/,/,.
Cn1c(=O)c2c(nc(SCCN3CCOCC3)n2Cc2cccc3ccccc23)n(C)c1=O,.,.,.,.,22µM,.
COc1ccc2c(c1)CC/C(=C\C=C\c1ccccc1)C2=O,.,.,.,.,28µM,/
Cc1c(C)n(CC(O)CN2CCOCC2)c2ccccc12 (stereo not given),.,.,.,.,?,.
O=S(=O)(c1ccc(Cl)c(NC(=S)N/N=C/c2ccc(O)cc2)c1)N1CCOCC1,?,.,.,.,10µM,/
NCCC[C@@H](CC(=O)N[C@@H]1CCCC[C@H]1C(=O)N[C@H](CC(=O)N[C@@H](CCC(=O)O)CC(=O)O)Cc1c[nH]c2ccccc12)NC(=O)C[C@H](Cc1ccccc1)NC(=O)[C@@H]1CNCC[C@H]1N,/,.,.,.,.,/
O=S(=O)(c1ccccc1)N1CCN(S(=O)(=O)c2ccccc2)C1,.,.,.,.,.,.
COc1cccc(-c2noc(Cn3nc(C)c([N+](=O)[O-])c3C)n2)c1,.,25.1µM,.,.,.,.
C[C@@H](NC(=O)/C(C#N)=C/c1ccc(O)c(O)c1)c1ccccc1,/,.,.,?,.,.
CCOC(=O)N1CCN(S(=O)(=O)c2ccc(OCC)c3ccccc23)CC1,.,28µM,.,.,?,.
CC1CCCCC1NC(=O)COC(=O)c1ccc2c(c1Cl)C(=O)c1ccccc1C2=O (stereo not given),.,16µM,.,.,.,/
C=C(C(C)=O)C(O)c1ccco1 (stereo not given),/,.,.,/,?,/
Cc1nc(NCc2ccccc2)c2nc(-c3ccccc3)n(CCN3CCCCC3)c2n1,/,?,.,.,?,/
C=CCNc1cnn(-c2ccc(C)cc2)c(=O)c1Sc1ccc(C)cc1,/,/,.,/,10µM,/
O=C(Nc1ccc2c(c1)OCO2)[C@@H]1[C@@H]2C(=O)N(C3CCCCC3)C(=O)[C@@H]2C2c3ccccc3C=CN21 (stereo not given in full),.,.,.,.,11µM,.[1.84 µM]
COc1ccc(/C=C2\SC(=NCc3ccccc3)NC2=O)cc1,.,?,.,.,.,.
COc1cccc(NS(=O)(=O)c2ccc3c(c2)n(C)c(=O)c(=O)n3C)c1,.,.,.,.,?,.
C[C@@]1(O)C(O)[C@@H](CO)O[C@H]1n1cnc2c(NC3CCCC3)nc(Cl)nc21 (stereo not given in full),/,.,.,.,.,/
Cc1cc(C(F)(F)F)nn1CC(=O)Nc1ccc(Br)c2cccnc12,-100,.,.,.,.,.
COC(=O)C1=C(C(=O)OC)[C@@H]2N(Cc3ccccc3)c3ccccc3[C@@]23C[C@@H](C(=O)OC)N(S(=O)(=O)c2ccc(OC)cc2)C3=N1,/,.,.,.[11.4 µM],.[13.5 µM],/
Cc1ccc(-c2nnn(CC(=O)N(Cc3cccs3)C(C(=O)NC3CCCCC3)c3ccco3)n2)o1 (stereo not given),.,.,.,.,.,.
CC(C)[C@H](NC(N)=O)C(=O)Nc1cccc([N+](=O)[O-])c1,/,/,.,/,.,/
CCC(Oc1ccccc1)C(=O)Nc1nnc(C)s1 (stereo not given),-117,.,.,.,.,.
SMILES,PNC assembly inh,HPGD block,IMPase Li inh,12-hLO inh,ALDH1A1 block,IMPase cell inh
O=C(CSc1nnnn1-c1ccccc1)NCc1cccs1,.,.,.,.,.,.
CCOC(=O)C1=C(N)OC2=C(C(=O)CC(C)(C)C2)C1c1ccc(C)s1 (stereo not given),/,/,.,/,12.6µM,/
CN(C)S(=O)(=O)c1ccc(-n2cccc2)cc1,/,/,.,/,.,/
Cc1cccc(C(=O)OCc2cncs2)c1,/,/,.,/,.,/
O=C(NC1CCCC1)C(c1cccs1)N(Cc1ccco1)C(=O)Cn1nnc(-c2cccs2)n1 (stereo not given),?,.,.,.,.,.
O=C(O)C1CSC2c3ccccc3C(=O)N12 (stereo not given),?,?,.,.,7.5µM,.
COC(=O)NC(c1cccc(C)c1)[C@]1(C(C)=O)CCCC1=O (stereo not given in full),/,/,/,/,.[13.5 µM],/
OC[C@H]1O[C@@H](n2cnc3c(N[C@H]4C[C@H]5CC[C@@H]4C5)ncnc32)[C@H](O)[C@@H]1O,/,/,.,/,.,/
CCNC(=S)Nc1scc(-c2ccccc2)c1C(=O)OCC,.,.,?,?,28µM,/
COC(=O)C(NC(=O)COc1ccccc1)(Nc1nc2c(s1)CCCC2)C(F)(F)F (stereo not given),.,35µM,.,.,.,.
CCOC(=O)C1=C(C)Nc2nc(=S)[nH]n2C1c1ccc(Cl)cc1 (stereo not given),?,11.2µM,.,.,?,.
O=C(CSC1=NCCN1)c1ccccc1,/,.,.,.[11.4 µM],.[13.5 µM],/
O=C(O)Cn1c(O)c(C=Nc2ccccc2)sc1=S,.,?,.,?,28.2µM!,.
O=S1(=O)C=C(Sc2nnc(-c3ccccc3)o2)c2ccccc21,?,14µM,?,.,22µM,?
CCc1ccc(N2C(=O)CN(Cc3cc(OC)c(OC)c(OC)c3)C2=S)cc1,-81,.,.,.,.,/
Cc1nc(SCC(=O)Nc2nc3ccccc3s2)c(C#N)c(C)c1C,.,28µM,.,.,?,/
CCOc1ccc(C2C(C#N)=C(N)SC(N)=C2C#N)cc1OCC,.,22µM,?,.,?,.
CCOC(=O)[C@]1(C(NC(=O)OC)c2cccc(F)c2)CCCC1=O (stereo not given in full),/,/,/,/,.[13.5 µM],/
O=C1/C(=C/Nc2ccc3c(c2)OCO3)CCc2ccccc21,.,25µM,.,.,10µM,.
O=C(Nc1ccc2nn(-c3ccccc3)nc2c1)c1ccco1,-100,?,.,.,.,.
COc1ccc(C(=O)C2CCCN(C(=O)c3ccccc3C(C)=O)C2)cc1F (stereo not given),/,/,.,/,?,/
CC(C)NC(=O)N1CCC2(CC1)CCN(C(=O)c1cccc(F)c1)CC2,/,.,.,.,.,/
COc1ccc(NC(=O)/C=C/c2ccccc2)c([N+](=O)[O-])c1,-82,.,.,.,.,/
O=C(CSc1nnnn1-c1ccc2c(c1)OCCO2)OC1CCCCC1,.,.,.,.,5µM,.
Cc1ccc2c(c1)N(C(=O)c1ccc(F)cc1)C(C)(C)CC2(C)c1ccccc1 (stereo not given),/,/,/,/,/,.
SMILES,PNC assembly inh,HPGD block,IMPase Li inh,12-hLO inh,ALDH1A1 block,IMPase cell inh
CCc1ccc(Nc2nnc(SCC(=O)Nc3cccc(S(=O)(=O)NC4=NCCCCC4)c3)s2)cc1,.,?,.,.,18µM,/
Cc1cccc(NC(=S)N(CCCN2CCOCC2)Cc2cn(C)c3ccccc23)c1,?,.,.,.,?,.
O=C(Cn1cnc2cc([N+](=O)[O-])ccc2c1=O)NCCc1ccc(Cl)cc1,/,/,.,/,?,/
Cc1cc(C)c(Nc2cc(S(=O)(=O)O)c(N)c3c2C(=O)c2ccccc2C3=O)c(C)c1,.,?,.,.,25.1µM,?
S=c1[nH]nc(-c2ccco2)n1/N=C/C(Cl)=C/c1ccccc1,/,/,/,/,.,/
COC(=O)CCC/C=C1/SCC(NC(=O)c2ccccc2)/C1=N/O (stereo not given),/,/,.,/,.,/
